The supplement of paper PMC12532568
Counter-ions that a name gives are not always drawn.

test system: Danio rerio larvae Tg(actc1b:ZsGreen-LC3), 3 dpf; assay: LC3 puncta relative area vs vehicle, without NH4Cl (log2 fold change); higher = more autophagosomes; details: 10 µM; treatment time 16 h; NH4Cl: none
Protocol: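 Transgenic Tg(actc1b:ZsGreen-map1lc3) zebrafish larvae (2 dpf) were treated for 16 h with Tocris library compounds at 10 µM (n = 12 larvae per compound). Skeletal-muscle LC3 puncta area relative to body area was measured by high-content confocal imaging before and after 4 h of 100 mM NH4Cl (autophagic flux), normalised to vehicle (DMSO), and reported as log2 fold change.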

Compound | LC3 puncta (log2)
OCCN(CCO)c1nc(N2CCCCC2)c2nc(N(CCO)CCO)nc(N3CCCCC3)c2n1 [Dipyridamole] | -0.714
O=S(=O)(c1cccc2cnccc12)N1CCCNCC1 [Fasudil hydrochloride] | 0.598
CC(C)(Oc1ccc(Cl)cc1)C(=O)O [Clofibric acid] | 0.448
Nc1nc2ccc(OC(F)(F)F)cc2s1 [Riluzole] | 0.289
Brc1c(NC2=NCCN2)ccc2nccnc12 | 0.438
O=C(O)c1cc(O)c2ccc(Cl)cc2n1 [7-Chlorokynurenic acid] | 0.0331
COc1cc2nc(N3CCN(C(=O)c4ccco4)CC3)nc(N)c2cc1OC [Prazosin hydrochloride] | -0.131
O=C(NCCN1CCCCC1)c1ccc(I)cc1 [N-[2-(Piperidinylamino)ethyl]-4-iodobenzamide] | 0.492
NC(=O)OCC(COC(N)=O)c1ccccc1 [Felbamate] | -0.737
O=[N+]([O-])c1cccc2cn[nH]c12 [7-Nitroindazole] | 0.16
O=C(OCCN1CCOCC1)C1(c2ccccc2)CCCCC1 [PRE-084 hydrochloride] | 0.215
CC(C)NCC(O)c1ccc2ccccc2c1 (stereo not given) [Pronethalol hydrochloride] | 0.437
CNCCCCOc1ccccc1Cc1ccccc1 [Bifemelane] | 0.531
CCc1nc(N)nc(N)c1-c1ccc(Cl)cc1 [Pyrimethamine] | 0.169
O=C(O)C=C1CCCc2ccccc2C1O (stereo not given) | 0.299
COc1cc(N)c(Cl)cc1C(=O)OCCCN1CCCCC1 | -0.0084
CN(C)CCCCSC(=N)N | 0.222
N[C@@H](C(=O)O)c1ccc(O)c(C(=O)O)c1 [(R)-3-Carboxy-4-hydroxyphenylglycine] | 0.211
NC(N)=Nc1ccc(Cl)cc1 [4-Chlorophenylguanidine hydrochloride] | -0.45
COC(=O)/C=C/c1cc(O)ccc1O [Methyl 2,5-dihydroxycinnamate] | 0.0626

Compound | LC3 puncta (log2)
CC(CCCCC(=O)Nc1ccc(C(F)(F)F)cc1)NCCc1cnc[nH]1 (stereo not given) [HTMT dimaleate] | 0.258
O=C(O)c1cc(=O)c2ccccc2[nH]1 [Kynurenic acid] | 0.00327
CCOC(=O)C1=C(C)NC(C)=C(C(=O)OC)C1c1cccc([N+](=O)[O-])c1 (stereo not given) [Nitrendipine] | 0.107
CCC1(c2ccccc2)C(=O)NCNC1=O [Primidone] | 0.333
CCCC[C@@H](C=O)NC(=O)[C@H](CC(C)C)NC(=O)OCc1ccccc1 [Calpeptin] | 1.15
Nc1cc(N2CCCCC2)nc(N)[n+]1[O-] [Minoxidil] | 0.233
CC(C)NC[C@H](O)COc1ccc(CC(N)=O)cc1 [(S)-(-)-Atenolol] | 0.12
CC1(C(=O)O)NCCc2cc(O)c(O)cc21 (stereo not given) [Salsolinol-1-carboxylic acid] | 0.463
C/N=C(/NC#N)NCCSCc1csc(NC(=N)N)n1 [Tiotidine] | 0.383
c1ccc2sc(N3CCN(Cc4ccc5c(c4)OCO5)CC3)nc2c1 [2-[1-(4-Piperonyl)piperazinyl]benzothiazole] | 0.135
CC1=C(/C=C/C(C)=C/C=C/C(C)=C/C(=O)O)C(C)(C)CCC1 [Retinoic acid] | 0.44
c1ccc(N2CCN(CCCOc3ccc4c(c3)OCO4)CC2)cc1 [BP 554 maleate] | 0.01
CC(C)(C)NC[C@H](O)COc1nsnc1N1CCOCC1 [(S)-Timolol maleate] | 0.305
CC(C)NCC(O)COc1cccc2ccccc12 (stereo not given) [Propranolol hydrochloride] | 0.0203
CN1CCC(=C2c3ccccc3CC(=O)c3sccc32)CC1 [Ketotifen fumarate] | 0.589
CC(=O)N1CCN(C)CC1 [1-Acetyl-4-methylpiperazine hydrochloride] | 0.18
COC(=O)C1=C(C)NC(C)=C(C(=O)OCCSc2ccccc2)C1C (stereo not given) | 0.00326
CCCCOc1cc(CC2CNC(=O)N2)ccc1OC (stereo not given) | -0.122
O=C(O)c1cccnc1C(=O)O [Quinolinic acid] | 0.278
COc1ccc2[nH]c(-c3ccccc3)c(CCNC(C)=O)c2c1 [2-Phenylmelatonin] | 0.513
